# Results: PubChem BioAssay (NCI)
# The panel holds about 83,000 compounds, 20% with a hit somewhere; the sample as a whole holds those more often.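 Values shown are percent growth following 48 h exposure of cells in 96-well plates to a single concentration of compound; below 10 was considered active.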 The source made the active and inactive calls.
# Columns and labels:
# Test in all cases: NCI-60 one-dose screen, 48 h (100 = growth as untreated, 0 = no growth, -100 = all killed)
# Conditions in all cases: 10 µM unless noted
# SR leukemia = test system: SR leukemia
# RPMI-8226 leukemia = test system: RPMI-8226 leukemia
# OVCAR-8 ovarian = test system: OVCAR-8 ovarian
# OVCAR-5 ovarian = test system: OVCAR-5 ovarian
# OVCAR-4 ovarian = test system: OVCAR-4 ovarian
# SK-OV-3 ovarian = test system: SK-OV-3 ovarian
# IGROV1 ovarian = test system: IGROV1 ovarian
# OVCAR-3 ovarian = test system: OVCAR-3 ovarian
# HS 578T breast = test system: HS 578T breast
# NCI/ADR-RES ovarian = test system: NCI/ADR-RES ovarian
# T-47D breast = test system: T-47D breast
# BT-549 breast = test system: BT-549 breast
# MDA-MB-435 melanoma = test system: MDA-MB-435 melanoma
# SW-620 colon = test system: SW-620 colon
# MCF7 breast = test system: MCF7 breast
# HCT-116 colon = test system: HCT-116 colon
# KM12 colon = test system: KM12 colon
# HCC-2998 colon = test system: HCC-2998 colon
SMILES,growth (SR leukemia),growth (RPMI-8226 leukemia),growth (OVCAR-8 ovarian),growth (OVCAR-5 ovarian),growth (OVCAR-4 ovarian),growth (SK-OV-3 ovarian),growth (IGROV1 ovarian),growth (OVCAR-3 ovarian),growth (HS 578T breast),growth (NCI/ADR-RES ovarian),growth (T-47D breast),growth (BT-549 breast),growth (MDA-MB-435 melanoma),growth (SW-620 colon),growth (MCF7 breast),growth (HCT-116 colon),growth (KM12 colon),growth (HCC-2998 colon)
COC12C=C/C(=C(/C(=O)OCc3csc(SC)n3)C(=O)CCCCCCCCC3(OC)C=C/C(=C(/C(=O)OCc4cnc(SC)s4)C(=O)CCCCCCCC1)O3)O2 (stereo unspecified),1.64% (active),1.53% (active),27% (inactive),60% (inactive),38.8% (inactive),87.8% (inactive),21% (inactive),21.5% (inactive),57.2% (inactive),81.3% (inactive),41.9% (inactive),31.7% (inactive),10% (inactive),27.6% (inactive),23.3% (inactive),7.05% (active),18.1% (inactive),
CNC(=O)c1cc(Oc2ccc3c(c2)sc2nc(-c4ccc(Cl)c(C(F)(F)F)c4)cn23)ccn1,41.6% (inactive),33.9% (inactive),52.5% (inactive),100% (inactive),65% (inactive),78% (inactive),86.3% (inactive),74.2% (inactive),80.3% (inactive),60.9% (inactive),25.7% (inactive),45.9% (inactive),65.8% (inactive),68.6% (inactive),36.8% (inactive),41% (inactive),82.6% (inactive),
c1ccc(Cn2cc3c(c2-c2ccccc2)CCc2cnoc2-3)cc1,37.3% (inactive),46.7% (inactive),84.5% (inactive),96% (inactive),86.2% (inactive),88% (inactive),76.6% (inactive),56.7% (inactive),71.5% (inactive),40.6% (inactive),67% (inactive),64.1% (inactive),13.5% (inactive),24.1% (inactive),51.3% (inactive),44.5% (inactive),27.7% (inactive),
Nc1ncnc2c1N=C(c1ccc(F)cc1)CC(c1cccc(Nc3ccnc4cc(Cl)ccc34)c1)N2 (stereo unspecified),0.875% (active),25.9% (inactive),82.2% (inactive),107% (inactive),76.3% (inactive),98.9% (inactive),74.3% (inactive),88.9% (inactive),68.3% (inactive),78.2% (inactive),93.2% (inactive),99.9% (inactive),41.8% (inactive),82.8% (inactive),51.2% (inactive),49.7% (inactive),60.9% (inactive),
O=C(/C=C/c1ccccc1)c1ccc(-n2cc(CN3CCN(c4cc5c(cc4F)c(=O)c(C(=O)O)cn5C4CC4)CC3)nn2)cc1,24.1% (inactive),-0.509% (active),62% (inactive),92.2% (inactive),89.7% (inactive),80% (inactive),84% (inactive),91.5% (inactive),67.4% (inactive),87% (inactive),92.9% (inactive),76.7% (inactive),79.5% (inactive),83.7% (inactive),58.2% (inactive),6.95% (active),73.7% (inactive),
Cc1ccc(C2CC(c3cccc(Nc4ccncc4)c3)=Nc3c(N)nc(N)nc3N2)cc1 (stereo unspecified),-4.18% (active),44.9% (inactive),38% (inactive),95.5% (inactive),81.2% (inactive),97.9% (inactive),42.4% (inactive),82.1% (inactive),80% (inactive),101% (inactive),89% (inactive),114% (inactive),21.7% (inactive),30.4% (inactive),37.7% (inactive),22.3% (inactive),51.7% (inactive),
COc1ccc(Oc2ccc(/C=C/C(=O)c3ccc(OC)c(OC)c3)cc2)cc1,50.9% (inactive),54.7% (inactive),73.8% (inactive),112% (inactive),62.8% (inactive),97.3% (inactive),85.5% (inactive),86.7% (inactive),88.2% (inactive),83.4% (inactive),60.8% (inactive),85.3% (inactive),90.3% (inactive),83.9% (inactive),56.3% (inactive),69.3% (inactive),79% (inactive),
CC(C)NS(=O)(=O)/N=C1\NC(=O)NC1=C(Cl)Cl,19.7% (inactive),91.1% (inactive),96.2% (inactive),115% (inactive),106% (inactive),102% (inactive),97.1% (inactive),98.5% (inactive),97.9% (inactive),98.5% (inactive),79.7% (inactive),104% (inactive),94.3% (inactive),103% (inactive),82.7% (inactive),102% (inactive),85.4% (inactive),110% (inactive)
C/C(=N\Nc1ccccc1)c1ccc(NC2=CC(=O)c3ccccc3C2=O)cc1,59.2% (inactive),64.3% (inactive),59.8% (inactive),72.5% (inactive),43% (inactive),65.3% (inactive),50.8% (inactive),15.4% (inactive),65.5% (inactive),54% (inactive),38.8% (inactive),76.3% (inactive),-80.3% (active),48.4% (inactive),30.4% (inactive),,43.7% (inactive),77.9% (inactive)
C=C(C)[C@@H]1CC[C@]2(C)[C@H](C=CC3=C4C[C@@](C)(CO)CC[C@]4(C)CC[C@]32C)[C@@]1(C)CCCN,-31.4% (active),-33.3% (active),-38.7% (active),19.1% (inactive),-55.4% (active),8.02% (active),6.46% (active),-58.8% (active),-51.2% (active),-40.7% (active),-43.7% (active),80% (inactive),-96.8% (active),-80.8% (active),-78.5% (active),,-71.7% (active),-92% (active)
Nc1nc(C(=O)N/N=C/c2ccc(F)cc2)nn1-c1ccc(S(N)(=O)=O)cc1,98.5% (inactive),91% (inactive),97.5% (inactive),104% (inactive),98.4% (inactive),105% (inactive),91.5% (inactive),102% (inactive),101% (inactive),98.3% (inactive),99.3% (inactive),114% (inactive),100% (inactive),99.2% (inactive),98.8% (inactive),101% (inactive),96.7% (inactive),
COC(=O)/C=C1/SC(=Nc2ccc(F)cc2)N(CCc2c[nH]c3ccc(O)cc23)C1=O,-4.72% (active),4.11% (active),26.1% (inactive),76.3% (inactive),30.3% (inactive),80.8% (inactive),24.6% (inactive),21.5% (inactive),37.4% (inactive),32.7% (inactive),23.7% (inactive),8.93% (active),25.4% (inactive),53.7% (inactive),17% (inactive),23.1% (inactive),38.3% (inactive),
CCOC(=O)C(CCN(C)C)c1ccccc1 (stereo unspecified),97.8% (inactive),98.2% (inactive),111% (inactive),88.7% (inactive),100% (inactive),104% (inactive),104% (inactive),96.4% (inactive),98% (inactive),103% (inactive),103% (inactive),97.3% (inactive),107% (inactive),108% (inactive),92.7% (inactive),,104% (inactive),96.3% (inactive)
CC(C)=CC(=O)N[C@H]1CC[C@]2(C)C3CC[C@]4(C)C(C(C)N(C)C)=CCC4C3CCC2[C@H]1O (stereo partly specified),30.2% (inactive),5.55% (active),77.6% (inactive),101% (inactive),7.83% (active),115% (inactive),51.3% (inactive),31.2% (inactive),57.1% (inactive),71.6% (inactive),38.6% (inactive),54.4% (inactive),-33.8% (active),-23.5% (active),11.4% (inactive),2.25% (active),23.2% (inactive),
Cc1ccc2nc(-c3ccc(C(=O)N/N=C/c4ccc([N+](=O)[O-])cc4)cc3)[nH]c2c1,92% (inactive),95.6% (inactive),105% (inactive),96.5% (inactive),107% (inactive),109% (inactive),91.3% (inactive),115% (inactive),105% (inactive),106% (inactive),91.1% (inactive),106% (inactive),102% (inactive),106% (inactive),88.3% (inactive),103% (inactive),97.6% (inactive),
CCCCCCCCCCOC(=O)c1nn(C(C)=O)c2cc(C)c(C)cc12,98.2% (inactive),88.9% (inactive),98.5% (inactive),100% (inactive),0.466% (active),92.3% (inactive),103% (inactive),111% (inactive),104% (inactive),98.1% (inactive),99.7% (inactive),90.5% (inactive),100% (inactive),97.3% (inactive),94% (inactive),75.4% (inactive),104% (inactive),
CC(O)Cc1c[nH]c(=O)[nH]c1=O (stereo unspecified),93.8% (inactive),117% (inactive),92% (inactive),109% (inactive),115% (inactive),29.3% (inactive),116% (inactive),99% (inactive),103% (inactive),104% (inactive),-19.1% (active),105% (inactive),103% (inactive),94.9% (inactive),88.9% (inactive),97.2% (inactive),95.6% (inactive),119% (inactive)
O=S(=O)(Nc1cc(Sc2nc3ccccc3s2)c(O)c2ccccc12)c1ccc2ccccc2c1,100% (inactive),88.5% (inactive),75.3% (inactive),111% (inactive),77.8% (inactive),101% (inactive),101% (inactive),82.6% (inactive),101% (inactive),86.1% (inactive),79.5% (inactive),105% (inactive),95.4% (inactive),108% (inactive),81.7% (inactive),,92.6% (inactive),
CC(C)(C)OC(=O)CN1CCc2c(sc3ncnc(N4CCN(c5ccc(F)cc5)CC4)c23)C1,79.8% (inactive),57.7% (inactive),73.2% (inactive),82.8% (inactive),85.5% (inactive),102% (inactive),89.8% (inactive),90.5% (inactive),70.4% (inactive),79.7% (inactive),,76.1% (inactive),93.3% (inactive),77.7% (inactive),90.6% (inactive),87.3% (inactive),83% (inactive),100% (inactive)
COc1ccc(/C=N/NC(=O)Cn2c(-c3ccc(S(C)(=O)=O)cc3)nc3ccccc32)cc1,100% (inactive),105% (inactive),111% (inactive),99.7% (inactive),117% (inactive),117% (inactive),91.4% (inactive),103% (inactive),92.4% (inactive),104% (inactive),102% (inactive),103% (inactive),97.8% (inactive),97.6% (inactive),88.6% (inactive),,104% (inactive),95.7% (inactive)
